Results: PubChem BioAssay (Tox21)
Inconclusive results are not listed. Calls of active or inactive are those of the source. Calls follow the shape of the full dose curve.

Columns and labels:
[1] = biological target: Acetylcholinesterase (Homo sapiens) (UniProt P22303); assay: Acetylcholinesterase (AChE) small molecule antagonists: colormetric cell-based qHTS assay (AID 1347395); also: nearly all actives have a fitted effect of over 30% in size
Summary of the method: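 SH-SY5Y cells; cpd 30 min 37 C; + DTNB/acetylthiocholine, 90 min 37 C; colorimetric thiocholine read; qHTS.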

[2] = biological target: Acetylcholinesterase (Homo sapiens) (UniProt P22303); assay: Acetylcholinesterase (AChE) small molecule antagonists: enzyme-based qHTS assay (AID 1347397); settings: Potency: AChE enzyme activity inhibition; outcome: AChE enzyme activity inhibition; also: nearly all actives have a fitted effect of over 55% in size; also: potency is read from the fitted curve at half-maximal effect
Summary of the method: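 Recombinant human AChE (50 mU/mL) preincubated with compound 30 min at room temperature; acetylthiocholine plus DTNB then added, and thiocholine formation read colorimetrically after 10 min at room temperature. DMSO served as vehicle control.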

[3] = biological target: Acetylcholinesterase (Homo sapiens) (UniProt P22303); assay: Acetylcholinesterase (AChE) small molecule antagonists: fluorescence cell-based qHTS assay (AID 1347398); settings: Potency: AChE activity; outcome: AChE activity; also: nearly all actives have a fitted effect of over 50% in size
Summary of the method: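 SH-SY5Y cells (2000/well), attached overnight, incubated with compound 30 min at 37 C. Acetylthiocholine plus Thiolite Green then added for 40 min at room temperature. Thiocholine fluorescence (Ex/Em 490/520 nm) reports cellular AChE activity.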

[4] = biological target: Acetylcholinesterase (Homo sapiens) (UniProt P22303); assay: Acetylcholinesterase (AChE) small molecule antagonists: enzyme-based qHTS assay with human liver microsomes (AID 1347399); settings: Potency: qHTS inhibition; outcome: qHTS inhibition; also: nearly all actives have a fitted effect of over 60% in size
Summary of the method: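 Recombinant human AChE (50 mU/mL in the enzyme mix) and human liver microsomes (0.25 mg/mL final) were preincubated with compound and NADPH (0.25 mg/mL final) for 30 min at 37 C. Acetylthiocholine/DTNB was then added; thiocholine was read colorimetrically after 10 min at room temperature.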
% is scaled to controls: 0 for no effect and ±100 for the full control effect.

Chain of Acetylcholinesterase (Homo sapiens) (P22303 whole entry, looked up): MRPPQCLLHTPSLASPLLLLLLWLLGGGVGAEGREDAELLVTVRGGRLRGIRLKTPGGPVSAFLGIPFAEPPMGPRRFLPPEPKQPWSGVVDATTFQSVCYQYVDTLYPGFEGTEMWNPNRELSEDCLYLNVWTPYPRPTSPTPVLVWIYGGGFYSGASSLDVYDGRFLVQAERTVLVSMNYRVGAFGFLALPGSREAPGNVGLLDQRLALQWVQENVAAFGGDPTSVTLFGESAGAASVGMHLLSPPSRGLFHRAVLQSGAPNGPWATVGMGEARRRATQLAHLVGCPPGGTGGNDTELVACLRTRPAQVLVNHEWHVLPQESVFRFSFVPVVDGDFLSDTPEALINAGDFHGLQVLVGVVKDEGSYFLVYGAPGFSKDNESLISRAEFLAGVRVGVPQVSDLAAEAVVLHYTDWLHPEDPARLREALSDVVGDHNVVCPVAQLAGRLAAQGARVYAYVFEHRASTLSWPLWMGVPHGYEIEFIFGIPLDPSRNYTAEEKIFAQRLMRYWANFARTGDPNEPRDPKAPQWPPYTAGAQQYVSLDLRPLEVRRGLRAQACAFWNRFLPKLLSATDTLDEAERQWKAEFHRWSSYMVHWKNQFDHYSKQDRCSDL

CC1(C)C(=O)NC(=O)N1CO
inactive: Potency [1] | Potency [2] | Potency [3] | Potency [4]

C=C[C@H]1CN2CC[C@H]1C[C@H]2[C@H](O)c1ccnc2ccc(OC)cc12
inactive: Potency [1] | Potency [2] | Potency [3] | Potency [4]

Cc1ccc(N(C)C)cc1
inactive: Potency [1] | Potency [2] | Potency [3] | Potency [4]

Clc1ccc(Sc2cc(Cl)c(Cl)cc2Cl)cc1
inactive: Potency [1] | Potency [2] | Potency [3] | Potency [4]

CCCOC(=O)CC
inactive: Potency [1] | Potency [2] | Potency [3] | Potency [4]

CC(=O)c1ccccc1
inactive: Potency [1] | Potency [2] | Potency [3] | Potency [4]

Nc1nc(N)c2nc(-c3ccccc3)c(N)nc2n1
inactive: Potency [1] | Potency [2] | Potency [3] | Potency [4]

O=C(O)[C@H](O)[C@@H](O)[C@H](O)[C@H](O)CO
inactive: Potency [1] | Potency [2] | Potency [3] | Potency [4]

CCCCCCc1ccc(-c2ccc(C#N)cc2)cc1
inactive: Potency [1] | Potency [2] | Potency [3] | Potency [4]

CCCCCCCCCCCCCCCC(=O)OC
inactive: activity, negative = inhibition [1] 2.77% [at 23.6 µM] | activity change, negative = inhibition [2] -0.557% [at 23.6 µM] | activity change, negative = inhibition [3] 2.99% [at 23.8 µM] | activity change, negative = inhibition [4] 0.243% [at 23.6 µM]

O=C(O)C1(C(=O)O)CCC1.[NH2-].[NH2-].[Pt+2]
inactive: Potency [1] | Potency [3] | Potency [4]
active: Potency [2] 21.9 µM

CC1CCCCC1
inactive: Potency [1] | Potency [2] | Potency [3] | Potency [4]

C=C(C)C(=O)OCC1CCCO1 (stereo not given)
inactive: Potency [1] | Potency [2] | Potency [3] | Potency [4]

OCC(CO)(CO)COCC(CO)(CO)CO
inactive: Potency [1] | Potency [2] | Potency [3] | Potency [4]

CCCCS(=O)(=O)N[C@@H](Cc1ccc(OCCCCC2CCNCC2)cc1)C(=O)O
inactive: Potency [1] | Potency [2] | Potency [3] | Potency [4]

Cc1cc(O)cc(C)c1Cl
inactive: Potency [1] | Potency [2] | Potency [3] | Potency [4]

CC(C=O)Cc1ccc(C(C)(C)C)cc1 (stereo not given)
inactive: Potency [1] | Potency [2] | Potency [3] | Potency [4]

CCCCCCCCCCCCN1CCCCCC1=O
inactive: Potency [1] | Potency [2] | Potency [3] | Potency [4]

O=C(CCc1ccc(O)cc1)c1c(O)cc(O)cc1O
inactive: Potency [1] | Potency [3] | Potency [4]
active: Potency [2] 57.7 µM

CCOCCn1c(N2CCCN(C)CC2)nc2ccccc21
inactive: Potency [1] | Potency [2] | Potency [3] | Potency [4]

CCC(C)OC(=O)c1ccc(O)cc1 (stereo not given)
inactive: Potency [1] | Potency [2] | Potency [3] | Potency [4]

O=c1[nH]sc2cc(Cl)ccc12
inactive: Potency [1] | Potency [2] | Potency [3] | Potency [4]

O=[Se](O)O
inactive: Potency [1] | Potency [2] | Potency [3] | Potency [4]

O=C(O)CN(CCN(CC(=O)O)CC(=O)O)CCN(CC(=O)O)CC(=O)O
inactive: activity, negative = inhibition [1] 0.969% [at 23.6 µM] | activity change, negative = inhibition [2] 0.748% [at 23.6 µM] | activity change, negative = inhibition [3] 7.05% [at 23.8 µM] | activity change, negative = inhibition [4] 0% [at 23.6 µM]

Cc1ccc2ccc(Cl)cc2n1
inactive: Potency [1] | Potency [2] | Potency [3] | Potency [4]

O=c1cc[nH]c(=O)[nH]1
inactive: Potency [1] | Potency [2] | Potency [3] | Potency [4]

CCCN(CCC)C(=O)C(CCC(=O)OCCCN1CCN(CCOC(=O)Cc2c(C)n(C(=O)c3ccc(Cl)cc3)c3ccc(OC)cc23)CC1)NC(=O)c1ccccc1 (stereo not given)
inactive: Potency [1] | Potency [2] | Potency [3] | Potency [4]

C=CC(=O)NC(C)(C)CS(=O)(=O)O
inactive: Potency [1] | Potency [2] | Potency [3] | Potency [4]

CCCCCCCCOC(C)=O
inactive: Potency [1] | Potency [2] | Potency [3] | Potency [4]

C=C(C)C(=O)Nc1ccc(Cl)c(Cl)c1
inactive: Potency [1] | Potency [2] | Potency [3] | Potency [4]
